Results: ChEMBL document CHEMBL3433997, “St. Jude Leishmania screening dataset” (2016)

What follows are molecules tested against Hexose transporter 1 (Plasmodium falciparum) (UniProt O97467) (assay: ST_JUDE_LEISH: Cytotoxicity at 2uM final concentration against transgenic Leishmania Mexicana promastigotes LmPfHT that are glucose transport deficient and complemented with the Plasmodium falciparum hexose transporter. Activity is measured by DNA content using SYBR green in vitro).
Type: functional

Compound	inhibition [%]
Oc1ccc(CCNc2nc(N/N=C/c3ccc(Cl)cc3)nc(N3CCNCC3)n2)cc1	1.75
CCN(CC)CCCCNc1cc(-c2[nH]c(C(C)(C)C)nc2-c2ccc3cc(OC)ccc3c2)ccn1	4.79
C=C[C@H]1CN(CCCCCCC)CC[C@H]1CCNc1ccnc2ccc(OC)cc12	3.68
COc1cc(NC(=O)/C=C/c2ccccc2OC(F)(F)F)cc(OCCN2CCCCC2)c1	1.06
Cc1ccccc1C1CCN(C2CCC(NC(=O)/C=C/c3cc(F)cc(F)c3)CC2)CC1 (stereo not given)	-0.51
Cc1ccc(S(=O)(=O)N2CCN(C(=O)c3cc(-c4cccs4)n[nH]3)CC2)c(C)c1	2.34
Cc1cc(Nc2ccccc2)nc(NCCOc2ccccc2)n1	8.42
CC(Cc1ccc(OCCN2CCN(c3ccc(Cl)cc3)CC2)cc1)NCC(O)c1cccc(C(F)(F)F)c1 (stereo not given)	-1.57
COc1cc(NC2=C(c3ccccc3)C(=O)c3ccccc32)ccn1	2.03
CON(C)C(=O)[C@@H](CCCCNC(=O)OCc1ccccc1)NC(=O)OC(C)(C)C	-1.84
COc1cc(Nc2nccc(N3CCC(NC(=O)Nc4cc(C)ccc4C)C3)n2)cc(OC)c1OC (stereo not given)	1.62
Nc1cc(-c2ccc(Br)cc2O)nc2ccccc12	0.65
Cn1nc(-c2ccc(NC(=O)Nc3cc(C(F)(F)F)ccc3F)cc2)c2cnc(NCCCCN3CCCC3)nc21	4.39
COc1ccc(Cl)cc1NC(=O)Nc1cc(C)nc2ccccc12	12.8
CN1CCN(c2ccnc3ccc(NC(=O)N(C)c4ccc(Cl)c(Cl)c4)cc23)CC1	0.31
CN(Cc1ccc(-c2ccc(C(F)(F)F)cc2)cc1)C(=O)Cn1c(CCc2cccc(F)c2F)cc(=O)c2ccc(OCCCN3CCCCC3)cc21	0.66
O=C(NCCN1CCCC1)c1ccc(-c2ccc(-c3nc4cc(C(F)(F)F)ccc4[nH]3)s2)cc1	2.28
CCCc1cc(Cc2cnc(N)nc2N)cc(CCC)c1O	1.83
CC(C)Oc1cccc(-c2ccc(C(=O)NCC3CCCN(Cc4cccc(C(F)(F)F)c4)C3)s2)c1 (stereo not given)	-1.35
CCC[C@@H]([C@@H](CC1CCCCC1)C(=O)N[C@@H](CCOC(=O)NCC)C(=O)Nc1nccs1)N(O)C=O	10.3

Compound	inhibition [%]
CN(C)c1cc(C(=O)N[C@@H](Cc2ccccc2)[C@H](O)CNC2CCCCC2)cc2[nH]ccc12	4.72
CC(C)CN1C(=O)C(c2ccc(F)c(F)c2)=C(O)C1c1ccccc1 (stereo not given)	4.04
CCN1CCC(N(CCCCCCCCc2ccc(C(F)(F)F)cc2)C(=O)Cn2c(CCc3cccc(F)c3F)cc(=O)c3ccccc32)CC1	9.52
O=C(Nc1ccc2c(c1)CCC2)c1cnc(N2CCN(c3ccncc3)CC2)c(Cl)c1	63.6
CC(C)C[C@@H](/C=N/N1CCNC1=O)NC(=O)[C@H](CC(C)C)NC(=O)c1ccc(OCCN2CCOCC2)cc1	6.5
O=C1Nc2cccc3c2C1(CCCCN1CCC(c2c(-c4ccccc4)[nH]c4ccccc24)CC1)CCC3 (stereo not given)	2.74
Cc1cc(C(=O)OCC(N)=O)c(C)n1-c1ccc(F)cc1	6.13
OC1CCCN(Cc2ccc(-c3cccc(-c4nc5ccccc5[nH]4)c3)cc2)C1 (stereo not given)	1.57
N#Cc1ccc(CN2CCC(Oc3ccc(NC(=O)c4cccs4)cc3Cl)CC2)cc1	10.5
CCCC1(NC[C@@H](O)[C@H](Cc2ccccc2)NC(=O)c2cc(NCC)cc(N3CCCCS3(=O)=O)c2)CCCCC1	0.97
CCOC(=O)c1ccc(-c2cnoc2-c2cc(CC)c(OC)cc2O)o1	1.08
CCc1ccc(C2CCN(CCCCNC(=O)c3ccc(-c4ccc(C(F)(F)F)cc4)cc3)CC2)c(OCCO)c1	7.58
COc1c(C2CCN(CCCCNC(=O)c3cc(-c4ccc(Cl)cc4)oc3C)CC2)ccc2c1CCCC2	9.78
COc1ccccc1C1CCN(CCCCNC(=O)c2ccc(NC(=O)c3ccc(Cl)cc3)cc2)CC1	3.41
Cc1ccccc1NC(=O)C1CSCN1C(=O)OCc1ccccc1 (stereo not given)	-0.23
CN(Cc1cccc(F)c1)C1CCN(c2cc(NC(=O)c3cccc(F)c3)ccn2)CC1	3.18
O=C(NC1CCN(Cc2ccc(F)cc2)CC1)c1ccc(-c2cccc(C(F)(F)F)c2)s1	9.88
COc1ccc2nccc([C@@H](O)CN3CCC(NC(=O)/C=C/c4ccnc5ccccc45)CC3)c2c1	-1.62
C[C@H]1CN(Cc2cccc(-c3cc(CNC(=O)c4cccc(CC5CCN(C)CC5)c4)ccc3F)c2)CCN1C	0.27
CCNc1cc(C(=O)N[C@@H](Cc2ccc(F)c(F)c2)[C@H](O)CNCc2cccc(OC)c2)cc(N2CCCCS2(=O)=O)c1	0.17

The molecules below were run against Glucose transporter (Leishmania mexicana) (UniProt O61059) (assay: ST_JUDE_LEISH: Cytotoxicity at 2uM final concentration against transgenic Leishmania Mexicana promastigotes LmGT2 that are glucose transport deficient and complemented with the L. Mexicana glucose transporter 2. Activity is measured by DNA content using SYBR green in vitro).
Type: functional

Compound	inhibition [%]
Oc1ccc(CCNc2nc(N/N=C/c3ccc(Cl)cc3)nc(N3CCNCC3)n2)cc1	0.33
CCN(CC)CCCCNc1cc(-c2[nH]c(C(C)(C)C)nc2-c2ccc3cc(OC)ccc3c2)ccn1	1.94
C=C[C@H]1CN(CCCCCCC)CC[C@H]1CCNc1ccnc2ccc(OC)cc12	-1.48
COc1cc(NC(=O)/C=C/c2ccccc2OC(F)(F)F)cc(OCCN2CCCCC2)c1	1.67
Cc1ccccc1C1CCN(C2CCC(NC(=O)/C=C/c3cc(F)cc(F)c3)CC2)CC1 (stereo not given)	-1.77
Cc1ccc(S(=O)(=O)N2CCN(C(=O)c3cc(-c4cccs4)n[nH]3)CC2)c(C)c1	-0.33
Cc1cc(Nc2ccccc2)nc(NCCOc2ccccc2)n1	2.95
CC(Cc1ccc(OCCN2CCN(c3ccc(Cl)cc3)CC2)cc1)NCC(O)c1cccc(C(F)(F)F)c1 (stereo not given)	0.07
COc1cc(NC2=C(c3ccccc3)C(=O)c3ccccc32)ccn1	1.41
CON(C)C(=O)[C@@H](CCCCNC(=O)OCc1ccccc1)NC(=O)OC(C)(C)C	-1.83
COc1cc(Nc2nccc(N3CCC(NC(=O)Nc4cc(C)ccc4C)C3)n2)cc(OC)c1OC (stereo not given)	2.46
Nc1cc(-c2ccc(Br)cc2O)nc2ccccc12	2.06
Cn1nc(-c2ccc(NC(=O)Nc3cc(C(F)(F)F)ccc3F)cc2)c2cnc(NCCCCN3CCCC3)nc21	4.25
COc1ccc(Cl)cc1NC(=O)Nc1cc(C)nc2ccccc12	2.81
CN1CCN(c2ccnc3ccc(NC(=O)N(C)c4ccc(Cl)c(Cl)c4)cc23)CC1	1.72
CN(Cc1ccc(-c2ccc(C(F)(F)F)cc2)cc1)C(=O)Cn1c(CCc2cccc(F)c2F)cc(=O)c2ccc(OCCCN3CCCCC3)cc21	-0.5
O=C(NCCN1CCCC1)c1ccc(-c2ccc(-c3nc4cc(C(F)(F)F)ccc4[nH]3)s2)cc1	3.38
CCCc1cc(Cc2cnc(N)nc2N)cc(CCC)c1O	1.49
CC(C)Oc1cccc(-c2ccc(C(=O)NCC3CCCN(Cc4cccc(C(F)(F)F)c4)C3)s2)c1 (stereo not given)	-3
CCC[C@@H]([C@@H](CC1CCCCC1)C(=O)N[C@@H](CCOC(=O)NCC)C(=O)Nc1nccs1)N(O)C=O	9.7

Compound	inhibition [%]
CN(C)c1cc(C(=O)N[C@@H](Cc2ccccc2)[C@H](O)CNC2CCCCC2)cc2[nH]ccc12	7.44
CC(C)CN1C(=O)C(c2ccc(F)c(F)c2)=C(O)C1c1ccccc1 (stereo not given)	-7.87
CCN1CCC(N(CCCCCCCCc2ccc(C(F)(F)F)cc2)C(=O)Cn2c(CCc3cccc(F)c3F)cc(=O)c3ccccc32)CC1	4.76
O=C(Nc1ccc2c(c1)CCC2)c1cnc(N2CCN(c3ccncc3)CC2)c(Cl)c1	37
CC(C)C[C@@H](/C=N/N1CCNC1=O)NC(=O)[C@H](CC(C)C)NC(=O)c1ccc(OCCN2CCOCC2)cc1	0.69
O=C1Nc2cccc3c2C1(CCCCN1CCC(c2c(-c4ccccc4)[nH]c4ccccc24)CC1)CCC3 (stereo not given)	-0.14
Cc1cc(C(=O)OCC(N)=O)c(C)n1-c1ccc(F)cc1	3.07
OC1CCCN(Cc2ccc(-c3cccc(-c4nc5ccccc5[nH]4)c3)cc2)C1 (stereo not given)	2.79
N#Cc1ccc(CN2CCC(Oc3ccc(NC(=O)c4cccs4)cc3Cl)CC2)cc1	8.03
CCCC1(NC[C@@H](O)[C@H](Cc2ccccc2)NC(=O)c2cc(NCC)cc(N3CCCCS3(=O)=O)c2)CCCCC1	4.36
CCOC(=O)c1ccc(-c2cnoc2-c2cc(CC)c(OC)cc2O)o1	1.38
CCc1ccc(C2CCN(CCCCNC(=O)c3ccc(-c4ccc(C(F)(F)F)cc4)cc3)CC2)c(OCCO)c1	6.13
COc1c(C2CCN(CCCCNC(=O)c3cc(-c4ccc(Cl)cc4)oc3C)CC2)ccc2c1CCCC2	5.26
COc1ccccc1C1CCN(CCCCNC(=O)c2ccc(NC(=O)c3ccc(Cl)cc3)cc2)CC1	2.05
Cc1ccccc1NC(=O)C1CSCN1C(=O)OCc1ccccc1 (stereo not given)	-0.28
CN(Cc1cccc(F)c1)C1CCN(c2cc(NC(=O)c3cccc(F)c3)ccn2)CC1	2.7
O=C(NC1CCN(Cc2ccc(F)cc2)CC1)c1ccc(-c2cccc(C(F)(F)F)c2)s1	1.44
COc1ccc2nccc([C@@H](O)CN3CCC(NC(=O)/C=C/c4ccnc5ccccc45)CC3)c2c1	-2.64
C[C@H]1CN(Cc2cccc(-c3cc(CNC(=O)c4cccc(CC5CCN(C)CC5)c4)ccc3F)c2)CCN1C	-3.42
CCNc1cc(C(=O)N[C@@H](Cc2ccc(F)c(F)c2)[C@H](O)CNCc2cccc(OC)c2)cc(N2CCCCS2(=O)=O)c1	-0.12
